Experimental data: PubChem BioAssay AID1851 (National Center for Advancing Translational Sciences (NCATS), 2009)
Among all 16,000 compounds or so, about 5,100 (32%) were called active. Roughly 25% stayed inconclusive and do not appear here. The list shows a part of the results. Unmarked numbers belong to inactive results. Calls follow the shape of the dose curve; as a rule, active = well fitted curve in the direction sought with a large enough effect; inconclusive = small, poorly fitted or top-dose-only effect, or effect the other way; inactive = no such curve, though single readings can be large or run the other way.

Target: Cytochrome P450 3A4 (Homo sapiens) (UniProt P08684)
Test: Cytochrome panel assay with activity outcomes
Conditions: recombinant CYP, pro-luciferin dealkylation, luminescence, p450-cyp3a4; series mostly up to 57.1 µM; activity, negative = inhibition: at the top concentration
% is scaled to controls: 0 for no effect and ±100 for the full control effect.

Cytochrome P450 3A4 (Homo sapiens), sequence (P08684 whole entry, looked up): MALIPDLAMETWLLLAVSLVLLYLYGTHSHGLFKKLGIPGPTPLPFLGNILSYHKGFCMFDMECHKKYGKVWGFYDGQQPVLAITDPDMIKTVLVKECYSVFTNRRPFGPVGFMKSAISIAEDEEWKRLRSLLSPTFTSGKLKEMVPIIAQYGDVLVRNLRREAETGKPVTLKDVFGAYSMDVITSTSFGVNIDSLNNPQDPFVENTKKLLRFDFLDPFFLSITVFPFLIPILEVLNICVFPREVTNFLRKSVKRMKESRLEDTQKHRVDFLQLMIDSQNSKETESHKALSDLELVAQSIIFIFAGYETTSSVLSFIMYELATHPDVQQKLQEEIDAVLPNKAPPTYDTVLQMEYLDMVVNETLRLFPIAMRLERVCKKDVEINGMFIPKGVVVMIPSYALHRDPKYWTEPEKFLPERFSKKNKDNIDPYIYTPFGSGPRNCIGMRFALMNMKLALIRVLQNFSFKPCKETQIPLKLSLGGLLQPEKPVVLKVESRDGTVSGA

| SMILES | activity, negative = inhibition | AC50 |
| --- | --- | --- |
| Cc1cc(C)n(-c2nc(NCC(C)O)c3c4c(sc3n2)COC(C)(C)C4)n1 (centres undefined) | -17.9% [at 11.4 µM] | – |
| COc1ccccc1CNc1nc(-c2ccc3c(c2)OCO3)nc2ccccc12 | – | 1.26 µM (active) |
| COc1ccc2nc3cc(Cl)ccc3c(Nc3ccc(O)c(CN4CCN(C)CC4)c3)c2c1 | 2.77% [at 11.4 µM] | – |
| N[C@@H](C(=O)O)c1ccc(C(=O)O)c(O)c1 | -10.3% | – |
| COc1ccccc1N1CCN(c2nc(-c3ccccc3)cc(C(F)(F)F)n2)CC1 | -14.8% | – |
| O=C(COc1ccccc1Cl)NC(=S)Nc1cccc(NC(=O)c2ccccc2Cl)c1 | 7.56% [at 2.29 µM] | – |
| Clc1ccccc1-c1nccc(-n2ccnc2)n1 | – | 1.26 µM (active) |
| C=CCSc1nnc2c(n1)OC(c1c(C)[nH]n(-c3ccccc3)c1=O)Nc1ccccc1-2 (centres undefined) | – | 14.1 µM (active) |
| C[C@H](O)CO[C@H]1[C@H]2O[C@H]3[C@H](O)[C@@H](O)[C@@H](O[C@H]4[C@H](O)[C@@H](O)[C@@H](O[C@H]5[C@H](O)[C@@H](O)[C@@H](O[C@H]6[C@H](O)[C@@H](OC[C@H](C)O)[C@@H](O[C@H]7[C@H](O)[C@@H](OC[C@H](C)O)[C@@H](O[C@H]8[C@H](O)[C@@H](O)[C@@H](O[C@@H]([C@@H]1O)[C@@H](CO)O2)O[C@@H]8CO)O[C@@H]7CO)O[C@@H]6CO)O[C@@H]5CO)O[C@@H]4CO)O[C@@H]3CO | 0.0498% | – |
| CC(C)Cn1c(N)c(C(=O)CSc2ccc3c(c2)OCCO3)c(=O)n(C)c1=O | – | 3.98 µM (active) |
| CN1CCN(c2ncnc3ccc(-c4ccc5c(c4)OCO5)cc23)CC1 | – | 7.94 µM (active) |
| CC(C)C(C(=O)NCC1CCCO1)N(Cc1ccco1)C(=O)CNS(=O)(=O)c1ccc(F)cc1 (centres undefined) | – | 5.01 µM (active) |
| O=C(NNC(=O)c1cc2cc3ccccc3nc2s1)c1cccc(Cl)c1 | -20.1% | – |
| Nc1c(S(=O)(=O)c2ccccc2)c2nc3ccccc3nc2n1Cc1ccco1 | – | 3.98 µM (active) |
| Cc1[nH]c2ccccc2c1/C=C(\C#N)C(=O)NC(C)c1ccccc1 (centres undefined) | – | 7.08 µM (active) |
| CCNC(=O)NC(=O)CSc1nc2ccccc2n1CC(C)C | – | 12.6 µM (active) |
| CCNC(=S)N1CC(C)OC(C)C1 (centres undefined) | 1.05% | – |
| Cc1ccc(CCN2CC(C(=O)NCCN3CCOCC3)CC2=O)cc1 (centres undefined) | -12.6% | – |
| CCC(C)NC(=O)CCS(=O)(=O)c1ccc(Br)s1 (centres undefined) | – | 0.891 µM (active) |
| CCCNC(=O)c1cc2c(C(F)(F)F)nn(C)c2s1 | 19.2% [at 2.29 µM] | – |
| COc1ccc(CO/N=C/c2c(C)[nH]c(=O)[nH]c2=O)cc1 | -11.9% | – |
| CCOC(=O)CSc1cc(CS(=O)c2ccc(Cl)cc2)nc(-c2ccccc2)n1 (centres undefined) | – | 7.08 µM (active) |
| C#CCSc1nnc(-c2sc(-c3ccccc3)nc2C)n1C | – | 1 µM (active) |
| COC(=O)c1nn(-c2ccccc2)c(=O)cc1Oc1ccccc1 | -20.9% [at 11.4 µM] | – |
| COc1ccc(/C(O)=C2/C(=O)C(=O)N(Cc3cccnc3)C2c2ccco2)cc1OC (centres undefined) | – | 14.1 µM (active) |

| SMILES | activity, negative = inhibition | AC50 |
| --- | --- | --- |
| N#Cc1cc2[nH]c(=O)c(=O)[nH]c2cc1[N+](=O)[O-] | -23% | – |
| Cc1csc(NC(=O)CCNS(=O)(=O)c2ccc3c(c2)c(=O)n(C)c(=O)n3C)n1 | – | 7.94 µM (active) |
| S=C(NCc1ccco1)N1CCN(C(c2ccccc2)c2ccccc2)CC1 | – | 12.6 µM (active) |
| CCCCC(=O)Nc1ccc(C)c(O)c1 | 9.17% [at 2.29 µM] | – |
| C=C1c2cccc(O)c2C(O)=C2C(=O)[C@@]3(O)C(O)=C(C(N)=O)C(=O)[C@@H](N(C)C)[C@@H]3[C@@H](O)[C@H]12 | -10.9% [at 25.6 µM] | – |
| CCCC(CCC)C(=O)NNc1cc(=O)c2c(=O)n(C)c(=O)n(C)c2[nH]1 | -11.1% | – |
| c1ccc(CNc2ncncc2-c2cccnc2)cc1 | – | 1.26 µM (active) |
| CCC(Sc1nc2cc3c(cc2c(=O)n1Cc1ccco1)OCO3)C(=O)Nc1cccc(OC)c1 (centres undefined) | – | 1.26 µM (active) |
| O=C(O)/C=C\C(=O)N1Cc2cc3ccccc3nc2C1 | -8.05% [at 11.4 µM] | – |
| Cc1ccc(CNC(=O)CN2C(=O)COc3ccc(C)cc32)cc1 | – | 1.78 µM (active) |
| Cc1noc(C)c1-c1ccc2ncnc(N(C)Cc3ccco3)c2c1 | – | 25.1 µM (active) |
| COc1ccc(NC(=O)NCCCN2CCCCC2C)cc1 (centres undefined) | -9.37% | – |
| Cn1nc(C(F)(F)F)c(/C=N/OC(=O)c2ccccc2Cl)c1SCc1ccc(Cl)cc1 | – | 7.08 µM (active) |
| Nc1nc(N)c(CCCCc2ccccc2)c(N)n1 | 5.2% [at 11.4 µM] | – |
| Cn1c(=O)c2[nH]c(-c3ccc(S(=O)(=O)O)cc3)nc2n(C)c1=O | -4.3% | – |
| Cc1ccc(C(=O)NNC(=S)NC(=O)c2ccc(Cl)cc2)cc1 | – | 14.1 µM (active) |
| CC(=O)C1C(c2ccccc2OC(F)F)NC(=O)NC1(O)C(F)(F)F (centres undefined) | -21.6% | – |
| CC(=O)[C@H]([C@@H](c1ccccc1)N1CCOCC1)N1CCOCC1 | -29.9% [at 11.4 µM] | – |
| COc1ccc2oc(=O)c(NC(=O)C3CCCCC3)cc2c1 | -7.77% | – |
| O=[N+]([O-])c1cccnc1N1CCCCC1 | -1.84% | – |
| COc1cc(NC(=O)c2ccccc2Cl)ccc1NC(=O)c1ccco1 | – | 14.1 µM (active) |
| CCCCOc1ccc(CC(=O)NO)cc1 | -17.9% [at 25.6 µM] | – |
| CCN(CC)C(=O)C(=O)N/N=C/c1cccc(Br)c1 | -20.6% | – |
| COc1ccc(NC(=O)C(c2ccc(OC)cc2)N(C)C(=O)CNC(C)=O)cc1 (centres undefined) | -11.9% | – |
